In all, about 33,000 sequences were measured (“E-score (-0.5 to 0.5)”: median about -0.043, highest 2% from about 0.37 on). The list comes from a sample in which the highest values are over-represented; it also holds similar and randomly drawn sequences.
target: T1, Upc2 (UniProt Q12151); assay: PBM E-score (8-mer binding enrichment) (E-score (-0.5 to 0.5)); higher = stronger / more preferred TF binding; details: protein concentration: 200 nM; construct: GST-full length
T1 sequence: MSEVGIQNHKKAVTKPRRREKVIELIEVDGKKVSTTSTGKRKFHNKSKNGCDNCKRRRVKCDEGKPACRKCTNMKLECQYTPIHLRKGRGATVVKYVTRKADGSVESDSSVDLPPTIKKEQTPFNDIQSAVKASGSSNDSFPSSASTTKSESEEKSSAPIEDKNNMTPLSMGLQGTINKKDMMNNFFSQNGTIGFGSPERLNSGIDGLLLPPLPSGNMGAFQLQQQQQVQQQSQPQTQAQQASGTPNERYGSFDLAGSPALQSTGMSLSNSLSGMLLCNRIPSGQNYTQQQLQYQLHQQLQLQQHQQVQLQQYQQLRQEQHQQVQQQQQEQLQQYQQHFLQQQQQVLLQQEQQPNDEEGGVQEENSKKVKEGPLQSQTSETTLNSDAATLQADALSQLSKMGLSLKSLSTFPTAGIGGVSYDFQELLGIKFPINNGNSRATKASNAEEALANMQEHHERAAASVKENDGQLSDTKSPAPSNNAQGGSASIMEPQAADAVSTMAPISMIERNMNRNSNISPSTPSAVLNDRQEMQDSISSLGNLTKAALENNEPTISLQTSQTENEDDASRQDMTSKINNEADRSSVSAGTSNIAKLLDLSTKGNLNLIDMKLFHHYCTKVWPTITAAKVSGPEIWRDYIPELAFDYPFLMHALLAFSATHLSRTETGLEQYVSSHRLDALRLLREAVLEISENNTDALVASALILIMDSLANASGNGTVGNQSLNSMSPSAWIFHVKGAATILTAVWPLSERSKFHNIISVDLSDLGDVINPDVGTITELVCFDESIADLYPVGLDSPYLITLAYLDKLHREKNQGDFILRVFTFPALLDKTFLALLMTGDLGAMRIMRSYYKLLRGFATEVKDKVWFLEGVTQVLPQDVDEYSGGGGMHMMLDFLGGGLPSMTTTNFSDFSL
Method: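 Universal 'all 10-mer' protein binding microarrays (Agilent AMADID 015681) probed with GST-tagged S. cerevisiae TFs (full-length or DBD) made by in vitro transcription/translation (PURExpress), about 100-200 nM. Bound TF was detected with fluorescent anti-GST. Each ungapped 8-mer (which stands for itself and its reverse complement) is scored by the PBM enrichment score (E-score), a modified Wilcoxon-Mann-Whitney statistic from -0.5 to +0.5, computed with the Universal PBM Analysis Suite. Scale: above 0.35 generally sequence-specific binding.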

| Sequence | PBM E-score |
| --- | --- |
| CGCGTTCC | 0.223 |
| AGTTCAGC | -0.205 |
| AATTTGTC | 0.0333 |
| TCGAGCCA | -0.0555 |
| GCGTTCCC | 0.0703 |
| AGTGCGAT | 0.0239 |
| ATTGTACA | -0.0603 |
| ACAGTAGA | -0.0149 |
| GGTGTGGA | 0.00988 |
| AGCCATAT | 0.0338 |
| GACGAATC | 0.138 |
| AAAAACTG | -0.0494 |
| GTTCGTGA | 0.0858 |
| ACGACAGT | 0.37 |
| ACGAGGCT | 0.406 |
| CCCTGCGC | -0.276 |
| AATTCGTG | -0.0513 |
| ACATCGTA | 0.425 |
| CGAGATGA | 0.233 |
| CATACGAA | 0.466 |
| AGCTCACT | -0.138 |
| ATACGAAT | 0.459 |
| AGCGCTTG | -0.188 |

| Sequence | PBM E-score |
| --- | --- |
| ATTTACGA | 0.45 |
| ACTTTATA | 0.127 |
| CCGTATAC | 0.475 |
| AGCGATCA | 0.11 |
| GATGGGAC | -0.0558 |
| ACACGATC | 0.123 |
| AACGAAAG | 0.383 |
| AAGGTACC | -0.0716 |
| ATACGGTC | 0.418 |
| ACCCCTGC | -0.412 |
| CCTAGTGC | -0.199 |
| AAAGCGAG | 0.217 |
| AGATGGCC | -0.176 |
| CCCGTAGG | -0.0508 |
| GGCGTATA | 0.434 |
| AGCGTATC | 0.166 |
| TCAGATGA | -0.197 |
| AAAACGAC | 0.375 |
| ATTTCGTC | 0.0429 |
| AACGAGAT | 0.417 |
| CACGAGGC | 0.116 |
| CCATGCCG | -0.135 |
| ACCAAACG | 0.4 |

| Sequence | PBM E-score |
| --- | --- |
| AAAGAATA | 0.091 |
| CCGTACAG | 0.418 |
| CTTCGTCC | -0.316 |
| AAGACTGG | -0.109 |
| CAGCATAA | -0.0242 |
| CAACGATG | 0.0412 |
| CGGATACG | 0.408 |
| GACGAGTA | 0.104 |
| GACGTTAA | 0.154 |
| CCAAACGC | 0.292 |
| CTTCGTCA | -0.0302 |
| GTCTCACA | -0.0791 |
| ATATAGCA | -0.0248 |
| ACGAGTAA | 0.348 |
| AGTATCAG | -0.235 |
| ATATAAGA | 0.22 |
| AACGTCGA | 0.202 |
| AGCGTTCC | 0.117 |
| CGCTTACC | 0.301 |
| AGCTGCAT | -0.108 |
| GTTTACTA | 0.224 |
| ACATAGGC | -0.126 |
| AGATCGTA | 0.387 |

| Sequence | PBM E-score |
| --- | --- |
| AGCTCGAT | -0.0109 |
| AATGAGTC | -0.0524 |
| AAACGACA | 0.479 |
| ATTTCGTA | 0.431 |
| CAGTAACA | -0.0459 |
| GCTGTGTA | 0.00184 |
| CCTGTACC | -0.0294 |
| GGCGTAAC | 0.0403 |
| ATTTGCGC | 0.024 |
| AAATTTAA | 0.184 |
| CACGAAAC | 0.0525 |
| CCGAACCA | -0.127 |
| AAGCTCAC | -0.0662 |
| ATACGGCG | 0.43 |
| TCGCATCA | 0.209 |
| AGACGACT | 0.0557 |
| AGTGCAGC | -0.22 |
| CATTAAGC | 0.0328 |
| GGTCCACA | -0.166 |
| CTAGTGTC | 0.0134 |
| AAACGAAA | 0.46 |
| AACGACTG | 0.389 |
| ATCGACGA | -0.0697 |

| Sequence | PBM E-score |
| --- | --- |
| ACGAGCCG | 0.371 |
| GACGAACC | 0.0416 |
| ATTTCTTC | -0.026 |
| AGCGAGTG | 0.204 |
| GAAACGGA | 0.199 |
| GCTATGCC | -0.282 |
| ACTGTAGG | -0.117 |
| ATGCAACG | 0.113 |
| ACCGTCGA | -0.191 |
| TCCGCGCA | -0.0128 |
| ATCGGTTA | 0.333 |
| AAACGATC | 0.447 |
| GGCGTTTA | 0.378 |
| GGTACAAA | 0.0128 |
| CCTCGTTC | 0.46 |
| GGCTTTTA | -0.157 |
| ACACGGTG | -0.0718 |
| GAGTCGTA | 0.43 |
| ACGAGGAG | 0.306 |
